The values below come from PubChem BioAssay (Tox21).

Molecules are shown by their SMILES. Where “and” joins values, the source holds several entries; their conditions need not be identical. Equal entries are not always repeated. Records with an inconclusive call do not appear. Entries that show only a call come without a potency. Calls of active or inactive are those of the source. Calls come from the whole dose curve; as a rule, active = well fitted curve in the direction sought with a large enough effect in the repeat runs; inconclusive = weak or mixed curves; inactive = no such curve, though single readings can be large; an effect the other way counts as inactive or inconclusive.
Potency is the fitted concentration of half-maximal effect.

A short description of the first experiment: qHTS assay to identify small molecule agonists of the RXR signaling pathway - cell viability counter screen (AID 1159529). Note: nearly all actives have a fitted effect of over 50% in size. As to conditions: RXR-alpha-bla HEK293T viability, CellTiter-Glo, 16 h; series mostly up to 76.8 µM; activity change, negative = cytotoxicity: at the top concentration. Summed up:
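Luminescence from CellTiter-Glo (30 min, RT) measured viability in the same wells as the beta-lactamase reporter readout. Cells: GeneBLAzer RXR-alpha HEK 293T, 2% charcoal-stripped FBS. Compound exposure 16 hr, 37 C.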
Turning to `COc1ccc2nc(N)sc2c1`, the Potency result was “inactive”.

Take `C[C@]12C=CC(=O)C=C1CC[C@H]1[C@@H]3C[C@@H](O)[C@](O)(C(=O)CO)[C@@]3(C)C[C@H](O)[C@@]12F`: the Potency entry is “inactive”.

As for `C[N+](C)(C)CCO`, the Potency entry is “inactive”.

In the case of `c1ccc2c(c1)ccc1ncccc12`, the Potency entry was “inactive”.

Turning to `Cc1ccc2c(c1)C(=O)OC2=O`, the Potency result was “inactive”.

For `c1ccc2cc3ccccc3cc2c1`, the Potency result is “inactive”.

For `O=Cc1ccccc1C=O`, the Potency entry was “inactive”.

Regarding `CNC[C@H](O)c1ccc(O)c(O)c1`, the Potency entry was “inactive”.

As for `C=CCOC(=O)C(=C)C`, the Potency result was “inactive”.

Consider `C=C1C[C@H]2[C@@H]3C=C(C)C4=CC(=O)CC[C@]4(C)[C@H]3CC[C@]2(C)[C@@]1(OC(C)=O)C(C)=O`, for which the Potency result was “inactive”.

Turning to `CCCCCC1C(=O)CCC1CC(=O)OC` (stereo not drawn), the Potency entry was “inactive”.

On to `CC(=O)O[C@]1(C(C)=O)CC[C@H]2[C@@H]3C=C(Cl)C4=CC(=O)CC[C@]4(C)[C@H]3CC[C@@]21C`, for which the Potency result is “inactive”.

Consider `CC(=O)Nc1ccc2c(c1)Cc1cc(NC(C)=O)ccc1-2`, for which the Potency result is “inactive”.

As to `Nc1ccc2c(c1)C(=O)c1ccccc1C2=O`, the “activity change, negative = cytotoxicity” value was -11.8% (inactive).

Regarding `O=C(O)c1cc(=O)[nH]c(=O)[nH]1`, the Potency result was “inactive”.

Turning to `C[C@]12CC[C@@H]3c4ccc(O)cc4CC[C@H]3[C@@H]1CC[C@H]2O`, the Potency result is “inactive”.

As for `IC(I)I`, the Potency result is “inactive”.

`O=C1OC2(c3ccccc31)c1cc(I)c(O)c(I)c1Oc1c2cc(I)c(O)c1I`: the Potency result was “inactive”.

Consider `Oc1c(Cl)ccc(Cl)c1Cl`, for which the “activity change, negative = cytotoxicity” value was -19% (inactive).

As to `Nc1cc(Cl)c(N)c(Cl)c1`, the Potency entry is “inactive”.

As to `OC[C@@H](O)[C@@H](O[C@@H]1O[C@H](CO)[C@H](O)[C@H](O)[C@H]1O)[C@H](O)[C@@H](O)CO`, the Potency result is “inactive”.

`C[C@]12CC[C@@H]3c4ccc(O)cc4CC[C@H]3[C@@H]1CC[C@@H]2O`: the Potency result is “inactive”.

With `C=CC(C)(O)CCC=C(C)C` (stereo not drawn), the Potency entry is “inactive”.

As for `C=C[C@@]1(C)CC(=O)[C@]2(O)[C@@]3(C)[C@@H](O)CCC(C)(C)[C@@H]3[C@H](O)[C@H](OC(C)=O)[C@@]2(C)O1`, the Potency was 11 µM (active) and 7.56 µM (active).

Regarding `c1ccc2c(c1)ccc1cc3c(ccc4ccccc43)cc12`, the Potency result was “inactive”.

Take `C=C[Si](OCCOC)(OCCOC)OCCOC`: the Potency entry is “inactive”.

For the compound `C=CCNCC=C`, the Potency result is “inactive”.

`c1ccc2c(c1)[nH]c1ccccc12`: the Potency result is “inactive”.

Turning to `Clc1ccc(Sc2cc(Cl)c(Cl)cc2Cl)cc1`, the Potency result is “inactive”.

As for `C1CN(SSN2CCOCC2)CCO1`, the Potency was 54.4 µM (active).

For the compound `CC(=O)OC(C)C`, the Potency entry was “inactive”.

As to `O=C(O)CCCCCCCCCCCC(=O)O`, the Potency entry was “inactive”.

As to `[O-]/[N+](=N\O)c1ccccc1`, the Potency entry was “inactive”.

`NC[C@H](O)c1ccc(O)c(O)c1`: the Potency result was “inactive”.

On to `COc1ccc(-c2coc3cc(O)cc(O)c3c2=O)cc1`, for which the Potency entry was “inactive”.

Turning to `OC[C@H]1O[C@@H]2O[C@H]3[C@H](O)[C@@H](O)[C@@H](O[C@H]4[C@H](O)[C@@H](O)[C@@H](O[C@H]5[C@H](O)[C@@H](O)[C@@H](O[C@H]6[C@H](O)[C@@H](O)[C@@H](O[C@H]7[C@H](O)[C@@H](O)[C@@H](O[C@H]1[C@H](O)[C@H]2O)O[C@@H]7CO)O[C@@H]6CO)O[C@@H]5CO)O[C@@H]4CO)O[C@@H]3CO`, the Potency result is “inactive”.

For the compound `CC(C)[N+](C)(CCOC(=O)C1c2ccccc2Oc2ccccc21)C(C)C`, the Potency entry was “inactive”.

Consider `Nc1ccc(N)c(Cl)c1`, for which the Potency is 24.5 µM (active) and 49 µM (active).

For `Nc1ccc2c(O)cc(S(=O)(=O)O)cc2c1`, the “activity change, negative = cytotoxicity” value was -8.89% (inactive).

A further experiment can be described thus: qHTS assay to identify small molecule antagonists of the retinoid acid receptor (RAR) signaling pathway - cell viability counter screen (AID 1159551). Note: nearly all actives have a fitted effect of over 35% in size. The note with it: C3RL4 cells viability, ATP luminescence (CellTiter-Glo), 6 h; series mostly up to 92.4 µM; activity change, negative = cytotoxicity: at the top concentration. Summed up:
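C3RL4 cells were seeded overnight at 37 C, then treated with compounds plus 1 uM (final) retinol for 6 h at 37 C. Viability was read as ATP by CellTiter-Glo luminescence after 30 min at room temperature.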
For `COc1ccc2nc(N)sc2c1`, the Potency entry was “inactive”.

Regarding `C[C@]12C=CC(=O)C=C1CC[C@H]1[C@@H]3C[C@@H](O)[C@](O)(C(=O)CO)[C@@]3(C)C[C@H](O)[C@@]12F`, the Potency result was “inactive”.

As to `C[N+](C)(C)CCO`, the Potency result is “inactive”.

`c1ccc2c(c1)ccc1ncccc12`: the Potency result is “inactive”.

On to `Cc1ccc2c(c1)C(=O)OC2=O`, for which the Potency entry was “inactive”.

In the case of `c1ccc2cc3ccccc3cc2c1`, the Potency entry was “inactive”.

`O=Cc1ccccc1C=O`: the Potency result is “inactive”.

Take `CNC[C@H](O)c1ccc(O)c(O)c1`: the Potency result was “inactive”.

In the case of `C=CCOC(=O)C(=C)C`, the Potency entry is “inactive”.

For `C=C1C[C@H]2[C@@H]3C=C(C)C4=CC(=O)CC[C@]4(C)[C@H]3CC[C@]2(C)[C@@]1(OC(C)=O)C(C)=O`, the Potency result was “inactive”.

As to `CCCCCC1C(=O)CCC1CC(=O)OC` (stereo not drawn), the Potency result is “inactive”.

`CC(=O)O[C@]1(C(C)=O)CC[C@H]2[C@@H]3C=C(Cl)C4=CC(=O)CC[C@]4(C)[C@H]3CC[C@@]21C`: the Potency result is “inactive”.

Turning to `CC(=O)Nc1ccc2c(c1)Cc1cc(NC(C)=O)ccc1-2`, the Potency result is “inactive”.

In the case of `Nc1ccc2c(c1)C(=O)c1ccccc1C2=O`, the “activity change, negative = cytotoxicity” value was -9.89% (inactive).

Regarding `O=C(O)c1cc(=O)[nH]c(=O)[nH]1`, the Potency result was “inactive”.

`C[C@]12CC[C@@H]3c4ccc(O)cc4CC[C@H]3[C@@H]1CC[C@H]2O`: the Potency result is “inactive”.

For `IC(I)I`, the Potency result was “inactive”.

Take `O=C1OC2(c3ccccc31)c1cc(I)c(O)c(I)c1Oc1c2cc(I)c(O)c1I`: the Potency is 27.4 µM (active).

Take `Oc1c(Cl)ccc(Cl)c1Cl`: the Potency result is “inactive”.

`Nc1cc(Cl)c(N)c(Cl)c1`: the Potency entry is “inactive”.

For `OC[C@@H](O)[C@@H](O[C@@H]1O[C@H](CO)[C@H](O)[C@H](O)[C@H]1O)[C@H](O)[C@@H](O)CO`, the Potency result was “inactive”.

For the compound `C[C@]12CC[C@@H]3c4ccc(O)cc4CC[C@H]3[C@@H]1CC[C@@H]2O`, the Potency result was “inactive”.

Take `C=CC(C)(O)CCC=C(C)C` (stereo not drawn): the Potency entry is “inactive”.

For the compound `C=C[C@@]1(C)CC(=O)[C@]2(O)[C@@]3(C)[C@@H](O)CCC(C)(C)[C@@H]3[C@H](O)[C@H](OC(C)=O)[C@@]2(C)O1`, the Potency result was “inactive”.

On to `c1ccc2c(c1)ccc1cc3c(ccc4ccccc43)cc12`, for which the Potency result is “inactive”.

As for `C=C[Si](OCCOC)(OCCOC)OCCOC`, the Potency entry is “inactive”.

For `C=CCNCC=C`, the Potency entry is “inactive”.

In the case of `c1ccc2c(c1)[nH]c1ccccc12`, the Potency result is “inactive”.

`Clc1ccc(Sc2cc(Cl)c(Cl)cc2Cl)cc1`: the Potency result was “inactive”.

With `C1CN(SSN2CCOCC2)CCO1`, the “activity change, negative = cytotoxicity” value was -9.61% (inactive).

For `CC(=O)OC(C)C`, the Potency result is “inactive”.

Turning to `O=C(O)CCCCCCCCCCCC(=O)O`, the “activity change, negative = cytotoxicity” value was 7.24% (inactive).

On to `[O-]/[N+](=N\O)c1ccccc1`, for which the Potency result was “inactive”.

On to `NC[C@H](O)c1ccc(O)c(O)c1`, for which the Potency entry is “inactive”.

For the compound `COc1ccc(-c2coc3cc(O)cc(O)c3c2=O)cc1`, the Potency entry was “inactive”.

On to `OC[C@H]1O[C@@H]2O[C@H]3[C@H](O)[C@@H](O)[C@@H](O[C@H]4[C@H](O)[C@@H](O)[C@@H](O[C@H]5[C@H](O)[C@@H](O)[C@@H](O[C@H]6[C@H](O)[C@@H](O)[C@@H](O[C@H]7[C@H](O)[C@@H](O)[C@@H](O[C@H]1[C@H](O)[C@H]2O)O[C@@H]7CO)O[C@@H]6CO)O[C@@H]5CO)O[C@@H]4CO)O[C@@H]3CO`, for which the Potency result was “inactive”.

Regarding `CC(C)[N+](C)(CCOC(=O)C1c2ccccc2Oc2ccccc21)C(C)C`, the Potency entry is “inactive”.

Turning to `Nc1ccc(N)c(Cl)c1`, the “activity change, negative = cytotoxicity” value was -6.4% (inactive).

On to `Nc1ccc2c(O)cc(S(=O)(=O)O)cc2c1`, for which the Potency entry is “inactive”.
